Source: PubChem BioAssay (NCI)
The panel holds about 83,000 compounds, 20% with a hit somewhere; the sample as a whole holds those more often.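 Single-concentration screen, 48 h exposure, 96-well plates. Endpoint: percent growth. Below 10 = active.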 The source made the active and inactive calls.

Assays:
Assay in all cases: NCI-60 one-dose screen, 48 h (100 = growth as untreated, 0 = no growth, -100 = all killed)
Details in all cases: 10 µM unless noted
[1] = tested on: SR leukemia
[2] = tested on: RPMI-8226 leukemia
[3] = tested on: OVCAR-8 ovarian
[4] = tested on: OVCAR-5 ovarian
[5] = tested on: OVCAR-4 ovarian
[6] = tested on: SK-OV-3 ovarian
[7] = tested on: IGROV1 ovarian
[8] = tested on: OVCAR-3 ovarian
[9] = tested on: HS 578T breast
[10] = tested on: NCI/ADR-RES ovarian
[11] = tested on: T-47D breast
[12] = tested on: BT-549 breast
[13] = tested on: MDA-MB-435 melanoma
[14] = tested on: SW-620 colon
[15] = tested on: MCF7 breast
[16] = tested on: HCT-116 colon
[17] = tested on: HCC-2998 colon
[18] = tested on: KM12 colon

Measured: growth

COc1ccc(Nc2nc(-c3cc(O)c(C)c(C)c3O)cs2)cc1
active: [13] 7.82%
inactive: [1] 37.1% | [2] 33.6% | [3] 70.7% | [4] 103% | [5] 73.7% | [6] 71.3% | [7] 66.5% | [8] 10.5% | [9] 76.7% | [10] 23% | [11] 39.5% | [12] 79.1% | [14] 70.6% | [15] 47.1% | [16] 82.5% | [17] 110% | [18] 23.7%

Cc1[nH]c(=O)[nH]c(=O)c1Br
inactive: [1] 77.6% | [2] 111% | [3] 95.2% | [4] 114% | [5] 117% | [6] 115% | [7] 147% | [8] 124% | [9] 104% | [10] 97.8% | [11] 108% | [12] 108% | [13] 102% | [14] 102% | [15] 95.6% | [16] 106% | [17] 87.8% | [18] 108%

C=C1C(=O)O[C@H]2[C@H]1CC/C(COC(=O)C(=O)c1cn(C)c3ccc(Cl)cc13)=C\CC[C@@]1(C)O[C@@H]21
active: [1] 2.71% | [2] -33.7% | [3] -23.9% | [4] -47.6% | [5] -61.2% | [6] -35.4% | [7] -72.1% | [8] -86.3% | [9] -16.9% | [10] -3.58% | [11] -55.6% | [12] -74.5% | [13] -81.3% | [14] -69.1% | [15] -54.3% | [16] -96.4% | [17] -80.3% | [18] -49.7%

COC1=CC(c2ccc[nH]2)=N/C1=C\c1[nH]c(C)c(C(=O)OC(C)C)c1C
inactive: [1] 11.8%
active: [2] -34.6% | [3] 2.67% | [4] -40.2% | [5] -49.7% | [6] 7.3% | [7] -41.5% | [8] -53.9% | [9] -32.8% | [10] -12.5% | [11] -69.2% | [12] -7.21% | [13] -66.2% | [14] -29.2% | [15] -35.5% | [16] -90.3% | [17] -53.2% | [18] -66.3%

CCCCNC(=O)CC1=C(C)/C(=C/c2[nH]c(-c3ccc[nH]3)cc2OC)N=C1C
inactive: [2] 39.2% | [3] 20.5% | [4] 50.2% | [5] 39.7% | [6] 51.7% | [7] 49.2% | [8] 24.4% | [9] 43.1% | [10] 30.1% | [11] 32.6% | [12] 41.7% | [13] 20.2% | [14] 12.5% | [15] 22.3% | [17] 33.8% | [18] 13.4%
active: [1] -16.8% | [16] 3.1%

COc1ccc(/C=C(\C#N)n2nnc3cc(Cl)ccc32)cc1
inactive: [1] 19% | [3] 12.6% | [5] 25.5% | [6] 44.4% | [11] 17.2%
active: [2] 8.04% | [4] -33.7% | [7] 3.88% | [8] -35.8% | [9] -8.59% | [10] -11.6% | [12] -1.84% | [13] -61.6% | [14] 8.09% | [15] 1.74% | [16] -9.51% | [17] -30.2% | [18] 5.89%

COc1cc2c(c(OC)c1OC)CCC(c1cccc(C(=O)Nc3ccc(C#N)cc3)c1)O2 (stereo unspecified)
inactive: [1] 16.9% | [2] 14.4% | [3] 28.5% | [4] 79.3% | [5] 35.3% | [6] 73.2% | [7] 68.9% | [8] 65.6% | [9] 72.3% | [10] 19% | [12] 27.2% | [13] 36.6% | [14] 86.7% | [15] 32.5% | [16] 48.8% | [17] 73.1% | [18] 60.6%
active: [11] 3.61%

O=C(N/N=C/c1c(Cl)cccc1Cl)c1cccnc1Nc1cccc(C(F)(F)F)c1
active: [2] 3.23%
inactive: [1] 54.5% | [3] 49.4% | [4] 53.4% | [5] 25.1% | [6] 27% | [7] 31.8% | [8] 46.8% | [9] 112% | [10] 31% | [11] 15.7% | [12] 43% | [13] 36.2% | [14] 44.9% | [15] 23.2% | [16] 35.5% | [17] 72.2% | [18] 41.9%

O=C(Nc1ccc(OS(=O)(=O)c2ccc(F)cc2)cc1)C1CCCCCC1
inactive: [1] 70.2% | [2] 78% | [3] 93.2% | [4] 99.7% | [5] 98.5% | [6] 97.5% | [7] 118% | [8] 96.1% | [9] 82.4% | [10] 82.1% | [11] 81.4% | [12] 80.5% | [13] 97.3% | [14] 88.9% | [15] 92.1% | [16] 84.5% | [17] 78.9% | [18] 70.3%

COc1ccc(F)cc1/C=C/C(=O)/C=C(/C=C/c1cc(F)ccc1OC)OB(F)F
inactive: [4] 48.9% | [5] 28.8% | [6] 97% | [7] 25% | [9] 19.9% | [10] 19.8% | [11] 36.4% | [12] 33.7% | [14] 14.1% | [15] 29.2% | [17] 104% | [18] 73.6%
active: [1] -0.793% | [2] -13.5% | [3] 7.46% | [8] 1.71% | [13] 2.57% | [16] 0.9%

O=C1/C(=C\c2ccc3nccnc3c2)SC(=S)N1CCc1ccc(O)cc1
inactive: [1] 68.9% | [2] 68.2% | [3] 98.4% | [4] 102% | [5] 88.1% | [6] 113% | [7] 94.1% | [8] 101% | [9] 94.3% | [10] 101% | [11] 50.4% | [12] 96.5% | [13] 93.2% | [14] 98.2% | [15] 41.9% | [16] 94.8% | [17] 117% | [18] 52.1%

C=CC(=O)N1CCN(c2cccc(Oc3nccc(Nc4nnc(-c5ccc(Br)cc5)s4)n3)c2)CC1
inactive: [1] 29.9% | [2] 50.4% | [3] 66% | [4] 89.9% | [5] 88.9% | [6] 80.2% | [7] 55.9% | [8] 19.2% | [9] 67.5% | [10] 48.4% | [11] 63.6% | [12] 67.1% | [14] 35.2% | [15] 35.9% | [16] 58.4% | [17] 89.9% | [18] 43.8%
active: [13] -5.55%

COc1ccc(-c2nn(-c3cccc(Cl)c3)cc2-c2cc(-c3ccc(Br)cc3)nc(N)n2)cc1
inactive: [1] 82% | [2] 84.1% | [3] 98.9% | [4] 97.2% | [5] 96% | [6] 102% | [7] 89.2% | [8] 107% | [9] 99.7% | [10] 99.8% | [11] 66.2% | [12] 114% | [13] 99.6% | [14] 100% | [15] 57.4% | [16] 91.5% | [17] 104% | [18] 93.4%

C[PH+](c1nc2ccccc2nc1[PH+](C)C(C)(C)C)C(C)(C)C.C[PH+](c1nc2ccccc2nc1[PH+](C)C(C)(C)C)C(C)(C)C.[Au+].[Cl-] (stereo unspecified)
active: [1] 6.59% | [2] -18.1% | [3] -54.3% | [4] -100% | [5] -100% | [6] -100% | [7] -87.9% | [8] -100% | [9] -38.6% | [10] -79.5% | [11] -79.9% | [12] -74.4% | [13] -79.3% | [14] -100% | [15] -84.3% | [16] -100% | [17] -100% | [18] -99.3%

CCCc1c(OC(=O)c2ccccc2)nc2[nH]c(=O)sc2c1C
inactive: [1] 115% | [2] 103% | [3] 102% | [4] 98.8% | [5] 114% | [6] 95.8% | [7] 101% | [8] 103% | [9] 99.9% | [10] 97.9% | [11] 89.7% | [12] 95.1% | [13] 103% | [14] 95.3% | [15] 92.9% | [16] 98% | [17] 93.5% | [18] 101%

Clc1ccc2c(c1)C(c1c[nH]c3ccccc13)(c1c[nH]c3ccccc13)CCO2
active: [11] -3.57%
inactive: [1] 63.8% | [2] 42.3% | [3] 58.6% | [4] 96% | [5] 73.3% | [6] 39.6% | [7] 85.8% | [8] 81.2% | [9] 76.6% | [10] 92.2% | [12] 77.2% | [13] 94.9% | [14] 87.4% | [15] 103% | [16] 56.5% | [17] 112% | [18] 78.2%

COc1c(B(O)O)cccc1-c1nc2c(F)cc3[nH]ncc3c2c2c1CCCC2
inactive: [3] 15.1% | [6] 18.2% | [10] 17.7%
active: [1] 1.26% | [2] -11.7% | [4] 7.97% | [5] 6.02% | [7] 7.11% | [8] -0.0178% | [9] 5.7% | [11] 8.61% | [12] -46.1% | [13] 8.04% | [14] 1.12% | [15] -3.83% | [16] 2.84% | [17] 1.17% | [18] -12.1%
